Reference: PubChem BioAssay AID743314 (Broad Institute, 2014)
Potency and affinity values are given separately. Records with an inconclusive call do not appear. A call without a number means that no potency is given here. Activity calls are given as the source filed them.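 The calls were made as follows: active = fitted half-maximal concentration no higher than twice the top tested dose, in every repeat run; inconclusive = repeat runs disagree, poor fit, or flat partial inhibition; inactive = the rest.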

Biological target: Endoplasmic reticulum aminopeptidase 1 (Homo sapiens) (UniProt Q9NZ08)
Assay: inhibition of human ERAP1 enzyme activity – biochemical, cherry-pick, set 2, plate reader, dose response (AID 743314)

Chain of Endoplasmic reticulum aminopeptidase 1 (Homo sapiens) (Q9NZ08 whole entry, looked up): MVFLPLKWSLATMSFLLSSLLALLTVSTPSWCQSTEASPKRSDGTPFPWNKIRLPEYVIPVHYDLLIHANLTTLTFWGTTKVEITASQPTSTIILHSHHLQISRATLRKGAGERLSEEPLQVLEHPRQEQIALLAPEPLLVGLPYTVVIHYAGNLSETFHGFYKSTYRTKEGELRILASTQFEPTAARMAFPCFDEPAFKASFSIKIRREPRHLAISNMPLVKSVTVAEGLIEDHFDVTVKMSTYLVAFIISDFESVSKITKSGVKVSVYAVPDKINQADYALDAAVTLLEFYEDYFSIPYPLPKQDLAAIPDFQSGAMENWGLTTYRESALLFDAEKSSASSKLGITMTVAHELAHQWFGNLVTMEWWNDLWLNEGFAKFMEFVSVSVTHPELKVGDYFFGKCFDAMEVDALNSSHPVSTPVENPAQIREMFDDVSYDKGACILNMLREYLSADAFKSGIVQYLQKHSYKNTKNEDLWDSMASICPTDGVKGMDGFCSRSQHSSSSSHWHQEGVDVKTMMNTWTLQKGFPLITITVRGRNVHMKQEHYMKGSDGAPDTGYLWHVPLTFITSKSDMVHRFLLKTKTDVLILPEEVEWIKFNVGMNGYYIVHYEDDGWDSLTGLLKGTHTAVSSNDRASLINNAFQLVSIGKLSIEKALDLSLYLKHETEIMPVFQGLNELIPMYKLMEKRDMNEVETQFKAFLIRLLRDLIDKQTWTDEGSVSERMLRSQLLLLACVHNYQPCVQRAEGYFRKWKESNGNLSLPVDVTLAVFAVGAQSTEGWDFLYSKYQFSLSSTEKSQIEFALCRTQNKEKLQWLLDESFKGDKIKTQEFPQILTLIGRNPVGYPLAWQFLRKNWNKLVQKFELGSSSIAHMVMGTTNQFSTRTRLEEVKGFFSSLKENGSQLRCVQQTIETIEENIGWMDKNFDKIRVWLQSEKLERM

SMILES: Cc1cc(=O)oc2cc(OCC(=O)N3CCN(C(C)c4ccccc4)CC3)c(Cl)cc12 (configuration not stated)
- outcome: inactive

SMILES: Cc1cc(OCC(=O)NC(Cc2ccc(Cl)cc2)C(=O)O)c2c3c(c(=O)oc2c1)CCCC3 (configuration not stated)
- outcome: inactive
